The supplement of paper PMC10981050
Values joined by “and” are separate entries in the source; they are usually repeats but may differ in a detail not shown here. Identical values can stand only once. Counter-ions that a name gives are not always drawn.

Experiments:
Test in all cases: cell viability relative to vehicle control; higher = less cytotoxic
Settings in all cases: 10 µM
K562 = system: K562
In short: (§1)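 Mutant clones made by CRISPR editing and their isogenic wild-type counterparts, from four leukaemia lines, were exposed to a single 10 µM dose of each library compound for 48 h. The supernatant was then removed and CellTiter-Glo luminescence was read. Viability was reported as percent of the on-plate vehicle control.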

MARIMO = system: MARIMO
In short: as §1

MOLM14 = system: MOLM14
In short: as §1

OCI-AML2 = system: OCI-AML2
In short: as §1

SMILES | cell viability (K562; SRSF2 genotype: SRSF2 P95H/wt) | cell viability (K562; SRSF2 genotype: SRSF2 wt/wt) [%] | cell viability (MARIMO; SRSF2 genotype: SRSF2 P95H/wt) [%] | cell viability (MARIMO; SRSF2 genotype: SRSF2 wt/wt) [%] | cell viability (MOLM14; SRSF2 genotype: SRSF2 P95H/wt) [%] | cell viability (MOLM14; SRSF2 genotype: SRSF2 wt/wt) [%] | cell viability (OCI-AML2; SRSF2 genotype: P95H/wt) [%] | cell viability (OCI-AML2; SRSF2 genotype: wt/wt) [%]
CN(C)C(=O)C(CCN1CCC(O)(c2ccc(Cl)cc2)CC1)(c1ccccc1)c1ccccc1 [Loperamide hydrochloride] | 45.5% and 54.9% | 49.4 | 55.5 | 61.6 | 58.5 | 59.7 | 44.2 | 54.9
CC(C)c1onc(-c2c(Cl)cccc2Cl)c1COc1ccc(/C=C/c2cccc(C(=O)O)c2)c(Cl)c1 | 95.1% and 94.7% | 99.7 | 94.5 | 98.6 | 95.5 | 97.3 | 69.3 | 82
CN(C)CCOc1ccc(-c2nc(-c3ccncc3)c(-c3ccc4c(c3)CC/C4=N\O)[nH]2)cc1 | 1.3% and 2.07% | 0.83 | 11.5 | 4.32 | 30.2 | 49.3 | 6.47 | 15.8
NC(=O)c1ncn([C@@H]2O[C@H](CO)[C@@H](O)[C@H]2O)c1N [AICAR (Acadesine)] | 109% and 107% | 109 | 101 | 110 | 107 | 118 | 93.1 | 105
CCCCCCC(O)C(=O)O (stereo not drawn) [2-Hydroxycaprylic acid] | 103% and 102% | 107 | 101 | 105 | 101 | 109 | 105 | 111
CC(=C(CCOC(=O)C(C)C)SSC(CCOC(=O)C(C)C)=C(C)N(C=O)Cc1cnc(C)nc1N)N(C=O)Cc1cnc(C)nc1N (stereo in doubt) [Sulbutiamine] | 99% and 93.5% | 93.6 | 84.7 | 95.4 | 84.2 | 90.8 | 84.7 | 93.6
CN(C)C(=O)Nc1cccc(-c2ccc(N(C)C)cc2)c1 [Atglistatin] | 90.1% and 82.6% | 91.3 | 91.4 | 99.9 | 96.8 | 92.4 | 92.7 | 89.2
CCCNC(=O)Nc1ccc(Oc2ncnc3cc(OC)c(OC)cc23)cc1Cl | 99.4% and 106% | 99.8 | 108 | 113 | 92 | 105 | 99.5 | 101
O.O.O.O.O.O.O.[Cl][La]([Cl])[Cl] [Lanthanum(III) chloride heptahydrate] | 107% and 102% | 102 | 109 | 114 | 107 | 104 | 99.2 | 99.4
C=C[C@@H]1CNC(=S)O1 [Epigoitrin] | 103% and 97.6% | 101 | 91.3 | 93.1 | 101 | 99.2 | 103 | 104
CC(O)COCC1OC2OC3C(COCC(C)O)OC(OC4C(COCC(C)O)OC(OC5C(COCC(C)O)OC(OC6C(COCC(C)O)OC(OC7C(COCC(C)O)OC(OC8C(COCC(C)O)OC(OC1C(O)C2O)C(O)C8O)C(O)C7O)C(O)C6O)C(O)C5O)C(O)C4O)C(O)C3O (stereo not drawn) | 100% and 108% | 109 | 105 | 112 | 106 | 108 | 108 | 95.8
CC(C)Cc1ccc([C@@H](C)C(=O)NS(C)(=O)=O)cc1 [Reparixin (Repertaxin)] | 102% and 97.5% | 98.4 | 97.6 | 99.2 | 95.7 | 98.4 | 93.3 | 105
Nc1ncnc2n[nH]c(Nc3ccc(F)cc3)c12 | 86.7% and 96.4% | 82.6 | 70 | 67.5 | 69.2 | 71.8 | 65.5 | 63.8
CN(C)C(=O)[C@H](O)[C@H](Cc1ccccc1)NC(=O)c1cc2cc(Cl)ccc2[nH]1 | 92.2% and 98.4% | 98 | 95.3 | 98.2 | 88.9 | 104 | 90 | 84.7
Nc1ccc(C(=O)NCC(=O)O)cc1 [4-Aminohippuric Acid] | 97.6% and 98.4% | 98.2 | 92.9 | 102 | 95.7 | 97.4 | 92.8 | 103
CCCC(=O)OCOC(=O)C1=C(C)NC(C)=C(C(=O)OC)C1c1cccc(Cl)c1Cl (stereo not drawn) [Clevidipine Butyrate] | 102% and 105% | 104 | 100 | 107 | 104 | 109 | 107 | 108
CS(=O)(=O)N1CCc2c(-c3cnc(N)nc3)nc(N3CCOCC3)nc21 | 56.4% and 67% | 66.8 | 53.6 | 42.5 | 34.2 | 35.9 | 17.8 | 25.3
CN(C)[C@@H](CCOc1cccc2ccccc12)c1ccccc1 [Dapoxetine hydrochloride (Priligy)] | 65.8% and 82.9% | 73 | 52.7 | 59 | 53.9 | 58.8 | 58.9 | 63.1
Cn1cnc(=N)c2[nH]cnc21 [3-Methyladenine (3-MA)] | 94.6% and 88.8% | 106 | 82.6 | 92.4 | 88 | 92 | 93.4 | 97.6
CCC[C@@H]1C[C@@H](C(=O)N[C@@H]([C@H]2O[C@H](SC)[C@H](O)[C@@H](O)[C@H]2O)[C@H](C)Cl)N(C)C1 [Clindamycin] | 96.3% and 99.1% | 103 | 104 | 106 | 95.3 | 99.8 | 113 | 98.9
C=C(Cc1ccccc1Cl)C(=O)OCC | 95.9% and 107% | 91.8 | 107 | 100 | 96.2 | 98.2 | 106 | 101
